Inconclusive results are not listed. A call without a number means that no potency is given here. Activity calls are given as the source filed them. Calls follow the shape of the dose curve; as a rule, active = well fitted inhibition curve with a large enough effect; inconclusive = small, poorly fitted or top-dose-only effect; inactive = flat fitted curve, though single readings scatter.
system: P94_40; experiment: qHTS profiling for inhibitors of Plasmodium falciparum proliferation (AID 504749); also: nearly all actives have a fitted effect of over 60% in size; conditions: P. falciparum in erythrocytes, SYBR Green DNA, 72 h; series mostly up to 28.7 µM
How it was run: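 Three-day growth assay of blood-stage parasites in erythrocytes (0.3% parasitemia, 2.5% hematocrit) at 37 C, 5% CO2, quantified by SYBR Green DNA staining after overnight detergent lysis.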
Potency is read from the fitted curve at half-maximal effect.

Row | SMILES | Potency
1 | CCCCCCCCCCCCCCCC(=O)OC[C@H](O)[C@H]1OC[C@@H](O)[C@@H]1O | inactive
2 | CCCCC(=O)OCC(=O)[C@]1(O)Cc2c(O)c3c(c(O)c2[C@H](OC2CC(NC(=O)C(F)(F)F)C(O)C(C)O2)C1)C(=O)c1c(OC)cccc1C3=O (stereo not given in full) | 2 µM (active)
3 | C[C@H]1OC(OC2C(O)[C@@H](O)C(OC3C(O)[C@@H](O)C(O)O[C@@H]3CO)O[C@@H]2CO)[C@H](O)C(O)C1N[C@H]1C=C(CO)[C@@H](O)[C@H](O)C1O (stereo not given in full) | inactive
4 | CCN(CC)CC(=O)Nc1c(C)cc(C)cc1C | inactive
5 | CC(=O)N[C@H]1[C@H](O[C@@H]2c3ccc(c(Cl)c3)Oc3cc4cc(c3O[C@@H]3O[C@H](CO)[C@@H](O)[C@H](O)C3C)Oc3ccc(cc3Cl)C[C@H]3NC(=O)[C@@H](N)c5ccc(O)c(c5)Oc5cc(O)cc(c5)[C@H](NC3=O)C(=O)N[C@H]4C(=O)N[C@H]3C(=O)N[C@@H]2C(=O)N[C@@H](C(=O)O)c2cc(O)cc(O[C@H]4O[C@H](CO)[C@@H](O)C(O)[C@@H]4O)c2-c2cc3ccc2O)O[C@H](CO)[C@@H](O)[C@@H]1O (stereo not given in full) | inactive
6 | NC(=O)c1ncn(C2OC(CO)C(O)C2O)c1N (stereo not given) | inactive
7 | C[C@H]1[C@@H](OC(=O)CCC(=O)O)OC2OC3(C)CC[C@H]4[C@H](C)CC[C@@H]1[C@@]24OO3 (stereo not given in full) | 0.0022 µM (active)
8 | CC1(Cn2ccnn2)[C@H](C(=O)O)N2C(=O)C[C@H]2S1(=O)=O (stereo not given in full) | inactive
9 | CN(C)CC/C=C1\c2ccccc2COc2ccc(CC(=O)O)cc21 | inactive
10 | CCCC(=O)O[C@]1(C(=O)COC(C)=O)CC[C@H]2C3C[C@H](F)C4=CC(=O)C=CC4(C)[C@@]3(F)[C@@H](O)CC21C (stereo not given in full) | inactive
